Source: PubChem BioAssay
Values joined by “and” are separate entries in the source; they are usually repeats but may differ in a detail not shown here. Equal values may be shown once. Active and inactive are the calls of the source. Unless noted, no rule for the calls is given here.

Experiments:
[1] = P. berghei load reduction in hepatocytes – cell-based, HepG2, luciferase luminescence, HepG2 viability, primary screen (AID 624349; in the data active = parasite load remaining mostly below about 12%, no sharp cut-off; inactive = mostly above about 10%;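 also: 100% = mean of DMSO negative control wells on the same plate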); details: P. berghei liver stage in HepG2, luciferase luminescence, concentration not given here; parasite load remaining: stronger effect = lower value; viability: measured here: HepG2 viability without parasites
[2] = signal quenchers or enhancers, Cy5 substrate/SSB – biochemical, NIH Clinical Collection, E. coli SSB, artefact control for HCV NS3 helicase inhibitor project (AID 743268); details: Cy5-oligo bound E. coli SSB, fluorescence interference
[3] = test system: Hepatitis C virus NS3 helicase; experiment: blockers of NS3h binding to DNA – biochemical, fluorescence polarization, NIH Clinical Collection, primary screen (AID 743270); details: NS3 helicase binding to Cy5-dT15 DNA, stronger effect = higher value, concentration not given here
[4] = molecular target: Single-stranded DNA-binding protein (Escherichia coli (strain K12)) (UniProt P0AGE0); experiment: SSB-ssDNA binding inhibitors – biochemical, fluorescence polarization, NIH Clinical Collection, counter-screen for HCV NS3 helicase inhibitor project (AID 743271; in the data active = inhibition above about 28%); details: E. coli SSB-DNA binding, stronger effect = higher value, concentration not given here
[5] = compounds distorting NS3 helicase fluorescence signal – biochemical, NIH Clinical Collection, artefact control for HCV NS3 helicase inhibitor project (AID 743272); details: fluorescence interference counterscreen, HCV NS3 helicase assay; stronger effect = lower value;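 also: HCV NS3 helicase with a Cy5 labelled single stranded DNA probe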
[6] = test system: Neuropilin-2 / VEGF-C interaction (human); experiment: small molecules blocking Neuropilin-2/VEGF-C interaction – biochemical, microplate binding format, z-score (AID 743281); details: microplate NRP2/VEGF-C binding assay; stronger effect = lower value
[7] = Wnt pathway potentiators raising nuclear beta-catenin – imaging, WNT3A-conditioned medium, mouse C2C12, NPC library, primary screen (AID 1117326; in the data active = nuclear beta-catenin stimulation mostly above about 4.2%, no sharp cut-off; inactive = mostly below about 10%); details: stronger effect = higher value
[8] = stimulators of insulin release from INS-1E, primary screen, cell-based, 5 mM glucose, NPC library (AID 1117329;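 active = compound raises insulin release from rat beta cells at 5 mM glucose, no numeric limit stated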); details: rat INS-1E insulin secretion, at 10 µM, stronger effect = higher value
[9] = growth inhibition of GSK3B-pretreated HCT116 cells – cell-based, CellTiter-Glo, 0.2 to 20 µM (AID 1117336;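 active = compounds lowering colon cancer cell viability after pretreatment blocking the GSK3B kinase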); details: HCT116 viability after GSK3B inhibitor, at 20 µM, stronger effect = higher value
[10] = inhibition of endothelial tube formation, primary screen, imaging, VEGF stimulated, CD31 staining, tube area, NPC library (AID 1117340;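 active = compound that reduces growth-factor-driven endothelial tube area in a mixed cell culture, no cutoff stated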); details: VEGF-stimulated ADSC/ECFC co-culture, at 10 µM, stronger effect = higher value
[11] = GLP1 release stimulators, primary, NCI-H716, NPC library (AID 1117341;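 active = compound raises GLP1 secretion from the human gut endocrine cells, with no numeric limit stated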); details: NCI-H716 cells, at 10 µM, stronger effect = higher value
[12] = HCT116 colon cancer cell growth inhibition, primary screen, CellTiter-Glo luminescence, NPC library (AID 1117342;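 active = compounds that lower survival of HCT116 colon cancer cells in the luminescence readout, no numeric limit stated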); details: at 20 µM (top of the series)
[13] = reduced SW480 viability measured with CellTiter-Glo, NPC library, primary (AID 1117343;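 active = compounds that lower viability of the colon cancer cells in the luminescence readout, with no numeric limit stated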); details: CellTiter-Glo luminescence; at 20 µM (top of the series)
[14] = NPC library primary testing for decreased DLD-1 cell viability via CellTiter-Glo (AID 1117346;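 active = compounds that lower survival of DLD-1 colon cancer cells in the luminescence readout, no cutoff given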); details: DLD-1 viability, CellTiter-Glo luminescence; at 20 µM (top of the series)

SMILES	parasite load remaining [1]	viability [1]	fluorescence ratio [2]	inhibition [3]	inhibition [4]	fluorescence ratio [5]	z-score [6]	nuclear beta-catenin stimulation ([7]; at 10 µM)	nuclear beta-catenin stimulation ([7]; stimulation, at 2 µM) [%]	insulin secretion stimulation [8]	viability decrease [9]	tube area decrease [10]	GLP1 secretion stimulation [11]	inhibition of viability [12]	viability decrease (inhibition) [13]	viability decrease (inhibition) [14]	outcome [6]
CC(C)(C#N)c1cc(Cn2cncn2)cc(C(C)(C)C#N)c1	73.5% (inactive) and 47.4% (inactive)	67.1% and 158%	0.93 (inactive)	-0.22% (inactive)	1.18% (inactive)	0.92 (inactive)	1.38 (inactive)	0.3% (inactive)	1.7	2.3% (inactive)	-0.4% (inactive)	-11.4% (inactive)	2.1% (inactive)	-5.9% (inactive)	45.5% (inactive)	0.55% (inactive)	
COC(=O)CCc1ccc(OCC(O)CNC(C)C)cc1 (centres undefined)	82.9% (inactive) and 30.6% (inactive)	72.2% and 73%	1.05 (inactive)	-1.98% (inactive)	-5.49% (inactive)	1.01 (inactive)	0.0866 (inactive)	-2% (inactive)	0.1	6.9% (inactive)	-7.2% (inactive)	-8.1% (inactive)	-0.5% (inactive)	18.6% (inactive)	39.7% (inactive)	16.8% (inactive)	
O=C(O)CCNC(=O)c1ccc(N=Nc2ccc(O)c(C(=O)O)c2)cc1	105% (inactive) and 63.3% (inactive)	90.8% and 75.1%	0.93 (inactive)	-2.84% (inactive)	1.97% (inactive)	0.94 (inactive)		0.8% (inactive)	0.3	5.4% (inactive)	5.2% (inactive)	11.5% (inactive)	1.6% (inactive)	6.1% (inactive)	57.8% (active)	6.7% (inactive)	inactive
Cc1nc2ccc(CN(C)c3ccc(C(=O)N[C@@H](CCC(=O)O)C(=O)O)s3)cc2c(=O)[nH]1	12.1% (inactive)	89.6%	0.88 (inactive)	-4.59% (inactive)	17.7% (inactive)	0.88 (inactive)		61.4% (active)	62.4	-5.7% (inactive)	83.7% (active)	62.5% (active)	1% (inactive)	78.2% (active)	117% (active)	56.2% (active)	inactive
Cc1ccnc2c1NC(=O)c1cccnc1N2C1CC1	79.8% (inactive)	69.1%	1.05 (inactive)	1.98% (inactive)	-5.49% (inactive)	1 (inactive)	-1.18 (inactive)	0% (inactive)	1.8	-1.6% (inactive)	-14.3% (inactive)	-6.9% (inactive)	-2% (inactive)	6.5% (inactive)	-13.1% (inactive)	13.6% (inactive)	
Cn1nnc2c(C(N)=O)ncn2c1=O	106% (inactive) and 19.4% (inactive)	79.6% and 80.5%	1.03 (inactive)	-5.94% (inactive)	-0.87% (inactive)	0.9 (inactive)	-0.72 (inactive)	-1.7% (inactive)	0	6.3% (inactive)	-10.2% (inactive)	26.7% (inactive)	-2.4% (inactive)	1.9% (inactive)	-3.8% (inactive)	-1.4% (inactive)	
CC1(C)S[C@@H]2[C@H](N=CN3CCCCCC3)C(=O)N2[C@H]1C(=O)O	101% (inactive)	79.6%	1.06 (inactive)	-1.98% (inactive)	-4.72% (inactive)	1.04 (inactive)	-0.418 (inactive)	0.4% (inactive)	0.8	-1.6% (inactive)	-5.75% (inactive)	4.4% (inactive)	-0.7% (inactive)	15.1% (inactive)	-20.4% (inactive)	-12.8% (inactive)	
CCN1CCN(c2cc3c(cc2F)c(=O)c(C(=O)O)cn3C2CC2)CC1	29.1% (inactive) and 34.1% (inactive) and 1.73% (inactive)	97.4% and 66.5% and 68.5%	1 (inactive)	0.66% (inactive)	0.39% (inactive)	0.97 (inactive)	-0.441 (inactive)	0.9% (inactive)	0.3	-0.15% (inactive)	38% (inactive)	8.4% (inactive)	0.4% (inactive)	36.2% (inactive)	11.7% (inactive)	-6.2% (inactive)	
CCCc1c(OCCCCc2nn[nH]n2)ccc(C(C)=O)c1O	103% (inactive)	65.9%	1.03 (inactive)	5.15% (inactive)	-3.18% (inactive)	0.98 (inactive)	0.174 (inactive)	0.3% (inactive)	1.2	-0.7% (inactive)	49.9% (inactive)	15.6% (inactive)	6.3% (inactive)	54.3% (active)	29.7% (inactive)	27.7% (inactive)	
CC(=O)OCC(=O)NCCCOc1cccc(CN2CCCCC2)c1	165% (inactive) and 103% (inactive) and 34.4% (inactive)	104% and 78.4% and 85%	1.04 (inactive)	-0.4% (inactive)	-0.1% (inactive)	1.02 (inactive)	-0.306 (inactive)	1.8% (inactive)	0.4	-0.7% (inactive)	-69.8% (inactive)	10.4% (inactive)	-0.3% (inactive)	-15.6% (inactive)	22.9% (inactive)	-31.7% (inactive)	
COCc1c(C(C)C)nc(C(C)C)c(/C=C/[C@@H](O)C[C@@H](O)CC(=O)O)c1-c1ccc(F)cc1	149% (inactive) and 309% (inactive)	53.2% and 109%	1.03 (inactive)	-4.36% (inactive)	-2.41% (inactive)	0.99 (inactive)	-0.18 (inactive)	18.8% (active)	44.8	-0.8% (inactive)	107% (active)	107% (active)	3.1% (inactive)	112% (active)	151% (active)	98.6% (active)	
CC(Oc1c(Cl)cccc1Cl)C1=NCCN1 (centres undefined)	53.2% (inactive) and 28% (inactive)	69% and 138%	0.98 (inactive)	-8.08% (inactive)	-3.54% (inactive)	0.95 (inactive)	0.439 (inactive)	-2.3% (inactive)	0.3	2.3% (inactive)	-16.2% (inactive)	-28.5% (inactive)	-2.9% (inactive)	31.3% (inactive)	12.5% (inactive)	61.6% (active)	
COC(=O)C1=C(C)NC(C)=C(C(=O)OC(C)C)C1c1cccc2nonc12 (centres undefined)	105% (inactive) and 85.6% (inactive)	74.3% and 66.7%	1.01 (inactive)	6.73% (inactive)	4.52% (inactive)	0.98 (inactive)	-2.69 (inactive)	28.6% (inactive)	0.3	-0.7% (inactive)	-4.5% (inactive)	13.7% (inactive)	-2.4% (inactive)	48.4% (inactive)	20.8% (inactive)	11.2% (inactive)	
CN1[C@@H]2CC[C@H]1CC(OC(=O)c1c[nH]c3ccccc13)C2 (some centres undefined)	118% (inactive) and 21.9% (inactive)	102% and 67.5%	1.02 (inactive)	-3.56% (inactive)	-3.95% (inactive)	0.9 (inactive)	-0.714 (inactive)	1.1% (inactive)	1.6	13.7% (inactive)	24.6% (inactive)	16.9% (inactive)	-0.1% (inactive)	57.8% (active)	51.8% (active)	43.6% (inactive)	
CNNCc1ccc(C(=O)NC(C)C)cc1	101% (inactive) and 80.5% (inactive) and 21.4% (inactive)	76.9% and 70.8% and 66.5%	1.04 (inactive)	1.19% (inactive)	-0.1% (inactive)	1.02 (inactive)	-0.83 (inactive)	-2% (inactive)	1	0.5% (inactive)	-8.6% (inactive)	0.7% (inactive)	-0.6% (inactive)	-1.9% (inactive)	5.8% (active)	-10.5% (inactive)	
O=c1[nH]cnc2c1ncn2[C@H]1CC[C@@H](CO)O1	41.8% (inactive) and 84.4% (inactive) and 65.2% (inactive)	46.9% and 69.4% and 110%	1.06 (inactive)	1.19% (inactive)	0.67% (inactive)	1.01 (inactive)		-2.1% (inactive)	-0.4	3.9% (inactive)	-9% (inactive)	-4.4% (inactive)	3.6% (inactive)	-3.4% (inactive)	-7.8% (inactive)	-6.1% (inactive)	inactive
COc1cc(C)nc(-n2nc(C)cc2OC)n1	32% (inactive) and 118% (inactive) and 64.4% (inactive)	46.8% and 89.6% and 75.3%	0.95 (inactive)	-0.22% (inactive)	5.91% (inactive)	0.88 (inactive)	-0.659 (inactive)	-1.3% (inactive)	-0.3	2.5% (inactive)	-5% (inactive)	24.2% (inactive)	-5.7% (inactive)	-10.1% (inactive)	1.8% (inactive)	-17.2% (inactive)	
CC(=O)Nc1ccc(CC(=O)O)cc1	119% (inactive)	78.7%	1.02 (inactive)	0.4% (inactive)	-2.41% (inactive)	0.93 (inactive)	-0.00496 (inactive)	-0.2% (inactive)	0.4	-2.2% (inactive)	-4.5% (inactive)	12.1% (inactive)	0.9% (inactive)	-11% (inactive)	16.5% (inactive)	-2.4% (inactive)	
CCOc1cc(CC(=O)N[C@@H](CC(C)C)c2ccccc2N2CCCCC2)ccc1C(=O)O	85.6% (inactive) and 16.6% (inactive) and 98.7% (inactive)	77.8% and 183% and 76.2%	1.02 (inactive)	5.94% (inactive)	2.21% (inactive)	1.02 (inactive)	-0.286 (inactive)	-1.5% (inactive)	0.2	43.9% (active)	70.5% (active)	-11.3% (inactive)	0.5% (inactive)	29.7% (inactive)	68.3% (active)	33.3% (inactive)	
